nsP2pro primary: blocks chikungunya virus nsP2 protease peptide cleavage; Q8JUX6; FRET peptide cleavage, nsP2pro, fluorescence 1 h; Potency, µM (titrated, usually from 24.9 µM), actives largely listed as inhibitors; 1.1% of 31,000 active; note: nearly all actives have a fitted effect of over 60% in size
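Purified recombinant nsP2pro (150 nM final) in 10 mM Tris-HCl pH 8.0 with 0.01% Tween 20 was preincubated 15 min at room temperature with compound (7 concentrations, up to 25 uM). FRET peptide 2 substrate (2.5 uM final) was then added; fluorescence was read after 1 h.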
nsP2 cell sec: secondary cell-based test for CHIKV nsP2 protease inhibitors; 10% of 450 active; shares compounds with nsP2pro primary; Potency, µM (top dose mostly 51.1 µM), hits mostly inhibitors; AID 1964100; cell-based CHIKV nsP2 protease reporter assay; note: nearly all actives have a fitted effect of over 70% in size
CHIKV NSP2 FL: selectivity test for CHIKV nsP2 protease inhibitors: full-length NSP2; 39% of 410 active; Potency, µM (top dose mostly 50.7 µM), hits mostly inhibitors; shares compounds with nsP2pro primary; Full-length CHIKV NSP2 protease enzymatic counterscreen; note: nearly all actives have a fitted effect of over 65% in size
Furin counter: human furin inhibition, counterscreen for nsP2pro inhibitors | shares compounds with nsP2pro primary | Recombinant human furin enzymatic counterscreen, fluorogenic substrate | Potency, µM (doses to about 50.6 µM), actives largely listed as inhibitors | 6% of 410 active
Target sequence (P09958 whole entry, looked up): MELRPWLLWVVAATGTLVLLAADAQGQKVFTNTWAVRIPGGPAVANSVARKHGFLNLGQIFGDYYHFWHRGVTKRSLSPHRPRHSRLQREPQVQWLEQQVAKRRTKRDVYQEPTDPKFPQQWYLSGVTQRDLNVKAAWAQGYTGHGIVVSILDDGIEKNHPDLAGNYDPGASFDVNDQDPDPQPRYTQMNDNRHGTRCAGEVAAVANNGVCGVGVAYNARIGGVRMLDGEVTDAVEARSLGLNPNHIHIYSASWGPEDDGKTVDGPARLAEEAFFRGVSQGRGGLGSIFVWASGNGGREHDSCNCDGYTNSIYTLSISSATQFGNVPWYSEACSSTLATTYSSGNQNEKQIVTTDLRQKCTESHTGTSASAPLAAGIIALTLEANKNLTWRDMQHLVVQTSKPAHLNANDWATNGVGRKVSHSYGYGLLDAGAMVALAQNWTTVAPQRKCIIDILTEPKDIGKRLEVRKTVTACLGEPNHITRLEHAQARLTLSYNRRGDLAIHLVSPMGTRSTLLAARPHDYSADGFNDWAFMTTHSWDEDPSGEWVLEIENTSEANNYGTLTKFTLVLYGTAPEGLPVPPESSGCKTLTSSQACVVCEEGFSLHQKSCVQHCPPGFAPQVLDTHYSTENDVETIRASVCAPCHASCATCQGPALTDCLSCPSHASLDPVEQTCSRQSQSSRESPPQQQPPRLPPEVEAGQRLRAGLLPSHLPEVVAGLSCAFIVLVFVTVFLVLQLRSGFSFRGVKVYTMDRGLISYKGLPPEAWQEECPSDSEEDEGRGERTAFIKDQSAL
NS23 peptide cs: nsP2pro inhibition on native NS2/3 peptide substrate; shares compounds with nsP2pro primary; Purified CHIKV nsP2 protease, endogenous NS2/3 peptide cleavage; Potency, µM (top dose mostly 51 µM), usual class: inhibitors; 34% of 410 active; note: nearly all actives have a fitted effect of over 55% in size
Papain counter: selectivity counter-screen for CHIKV nsP2 protease inhibitors: papain; shares compounds with nsP2pro primary; purified papain protease activity, enzymatic inhibition; Potency, µM (top dose mostly 51 µM), hits mostly inhibitors; 5% of 410 active
nsP2pro confirm: CHIKV nsP2 protease inhibition, confirmatory qHTS; shares compounds with nsP2pro primary; CHIKV nsP2 protease enzymatic activity, qHTS; Potency, µM (titrated, usually from 25.5 µM), actives largely listed as inhibitors; 43% of 410 active; note: nearly all actives have a fitted effect of over 75% in size
HCV NS3 counter: inhibits HCV NS3/4A protease in an nsP2pro selectivity counterscreen. shares compounds with nsP2pro primary. HCV NS3/4A protease biochemical counterscreen. Potency, µM (series often up to 50.9 µM), hits mostly inhibitors. 20% of 410 active. AID 1964106; note: nearly all actives have a fitted effect of over 55% in size
Numbers stand for hits; - = inactive; ? = inconclusive; [ ] = dose if it differs, or a comment. The entries come from a sample that favours hits as a whole. Calls come from the whole dose curve.

SMILES | nsP2pro primary | others
Cc1ccc(CS(=O)(=O)c2ncc(Cl)c(C(=O)Nc3nc4ccc(F)cc4s3)n2)cc1 | -
Cn1sc(=O)n(Cc2ccccc2)c1=O | 6.2µM | nsP2 cell sec=?;CHIKV NSP2 FL=12µM;Furin counter=?;NS23 peptide cs=9.2µM;Papain counter=-;nsP2pro confirm=4µM;HCV NS3 counter=-
CO[C@H]1C[C@@H]2CC[C@@H](C)[C@@](O)(O2)C(=O)C(=O)N2CCCC[C@H]2C(=O)O[C@H]([C@H](C)C[C@@H]2CC[C@@H](OCCO)[C@H](OC)C2)CC(=O)[C@H](C)/C=C(/C)[C@@H](O)[C@@H](OC)C(=O)[C@H](C)C[C@H](C)\C=C/C=C\C=C/1C | -
N#Cc1cnc(NS(=O)(=O)c2ccc(NC(=O)Cc3ccc(Cl)c(Cl)c3)cc2)s1 | -
Cc1cccc(C(=O)N2C[C@H]3OC(=O)N(CCCN4CCOCC4)[C@H]3C2)c1 | -
Nc1cccc([S+](=O)([O-])N2CCCN([S+](=O)([O-])c3cccc(N)c3)CC2)c1 | -
COc1ccc(-c2sc(NC(=O)C(C)(C)C)nc2C)cc1S(=O)(=O)Nc1ccc(O)cc1 | -
COc1cc(Nc2nc(-c3ccncc3)nc3ccccc23)ccc1N1CCN(C)CC1 | -
CC(C)(C)OC(=O)N1CCN(c2cccc(NCc3ccc(-c4ccc(C#N)cc4)o3)c2)CC1 | -
CC(C(=O)NCCc1ccccn1)C1CCOCC1 (stereo not given) | -
COC1CCCC/C(C)=C/C2C=C(C)C(C)C3C(CC(C)C)NC(=O)C23C(=O)C1 (stereo not given) | -
CC(C)(C)OC(=O)N1CCN(c2ccc(NCc3cccc(-c4ccc(C#N)cc4)n3)cc2)CC1 | -
COc1cccc(CNc2ccc(S(=O)(=O)Nc3ccc(N4CCNCC4)cc3)cc2)c1O | -
COCC1CCCN(C(=O)c2cc(Cn3c(C)nc4ccccc43)[nH]n2)C1 (stereo not given) | -
O=C(Cc1cccc(C(F)(F)F)c1)N[C@H]1CCOC[C@H]1C1CCOCC1 | -
O=C(COc1ccccc1CNc1ccccc1)Nc1ccc(F)cc1 | -
CN(C)C/C=C/C(=O)Nc1cccc(C(OCCN2CCCCC2)c2cc3nccc(C(=O)O)c3s2)c1 (stereo not given) | -
C=C1C(=O)O[C@@H]2[C@H]3C(=C)[C@@H](O)C[C@H]3C(=C)C[C@@H](O)[C@@H]12 | -
CCOCCCNC(=O)N1CC2CN(CCOC)CC(C1)O2 | -
COc1ccc(-c2c(Cl)ncn2-c2ccc(S(N)(=O)=O)cc2)cc1F | -
Cc1ccc(NC(=O)Cn2c(=O)n(CCC(=O)NCc3ccc4c(c3)OCO4)c(=O)c3sccc32)c(C)c1 | -
O=C(Nc1ccc(N2CCN(c3ccc(F)cc3)CC2)c(C(=O)O)c1)c1ccccc1F | ? | nsP2 cell sec=-;CHIKV NSP2 FL=4.1µM;Furin counter=?;NS23 peptide cs=13µM;Papain counter=-;nsP2pro confirm=7.1µM;HCV NS3 counter=1.3µM
CCCS(=O)(=O)NC[C@H]1C[C@@H]2CCN1C[C@@H]2c1cc(C(CC)CC)nc(-c2ccncc2)n1 | -
COc1ccc(NC(=O)c2cc3c(s2)CN(C2CCCC2)C3)c(OC)c1 | -
COc1ccc2c(C(=O)c3ccc(Cl)cc3)c(C)n(CC(=O)O)c2c1 | -
SMILES | nsP2pro primary | others
C/C=C/C=C/C=C/C(=O)OC1C=C2C(O)OC(=O)[C@]2(O)[C@@]2(C)CCCC(C)(C)[C@H]12 (stereo not given in full) | -
Fc1ccc(Nc2cc(-c3ccccc3)nc(-c3ccncc3)n2)cc1F | -
Cc1n[nH]c(C)c1CNC(=O)C1CCN(c2cn[nH]c(=O)c2)C1 (stereo not given) | -
Oc1ccc(CNc2ccccc2F)c2cccnc12 | 3.13µM | nsP2 cell sec=-;CHIKV NSP2 FL=15.4µM;Furin counter=-;NS23 peptide cs=10.9µM;Papain counter=-;nsP2pro confirm=1.89µM;HCV NS3 counter=-
O=C1Nc2ccccc2/C1=C\c1cc(F)c(O)c(F)c1 | -
CCC(CC)Nc1ncnc2c1CN(C1CCC1)C(=O)CN2C | -
O=C(COc1ccccc1CNc1ccc(F)cc1)Nc1ccc(Cl)cc1 | -
NCCc1noc(-c2ccccc2)n1 | -
C=C1[C@@H](C)[C@H]2[C@H](Cc3ccccc3)NC(=O)[C@]23OC(=O)/C=C/C(=O)CCC[C@@H](C)C/C=C/[C@H]3[C@@H]1O | 2.5µM | nsP2 cell sec=0.71µM;CHIKV NSP2 FL=7.3µM;Furin counter=-;NS23 peptide cs=8.2µM;Papain counter=-;nsP2pro confirm=1.1µM;HCV NS3 counter=0.37µM
c1nc(NCC2CCCCC2)c2cc(-c3ccc4c(c3)OCO4)ccc2n1 | -
COc1ccccc1NCc1cccn1-c1nnc(N2CCCCCC2)s1 | -
CCNC(=NCCCC[C@H](NC(=O)[C@H](CC(C)C)NC(=O)[C@@H](CCCCN=C(NCC)NCC)NC(=O)[C@@H](Cc1ccc(O)cc1)NC(=O)[C@@H](CO)NC(=O)[C@H](Cc1cccnc1)NC(=O)[C@H](Cc1ccc(Cl)cc1)NC(=O)C(Cc1ccc2ccccc2c1)NC(C)=O)C(=O)N1CCCC1C(=O)N[C@H](C)C(N)=O)NCC (stereo not given in full) | -
C=C1/C(=C/C=C2\CCC[C@]3(C)[C@@H]([C@H](C)CCCC(C)(C)O)CC[C@@H]23)C[C@@H](O)[C@@H](OCCCO)[C@@H]1O | -
COc1c(-c2ccc3cc(NS(C)(=O)=O)ccc3c2)cc(-n2ccc(=O)[nH]c2=O)cc1C(C)(C)C | -
OCCN1C[C@H](O)[C@@H](O)[C@H](O)[C@H]1CO | -
CC(C)n1cnc2c(-c3cnc(N)nc3)nc(N3CCOCC3)nc21 | -
Cc1ccc(S(=O)(=O)Nc2cc([N+](=O)[O-])ccc2C(=O)Nc2nc(-c3ccccc3)cs2)cc1 | -
Cc1ccnc(NC(=S)N[C@@H]2CCN(c3cccc(C(F)(F)F)c3)C2)c1 | -
CCC(C(=O)N1CCC2(CC1)C(=O)N(CC(=O)NCC(C)C)CN2c1ccccc1)c1ccccc1 (stereo not given) | -
CN1CCc2nc(C(=O)N[C@@H]3C[C@@H](C(=O)N(C)C)CC[C@@H]3NC(=O)C(=O)Nc3ccc(Cl)cn3)sc2C1 | ? | nsP2 cell sec=-;CHIKV NSP2 FL=-;Furin counter=-;NS23 peptide cs=-;Papain counter=-;nsP2pro confirm=-;HCV NS3 counter=-
O=C(c1ccc2c(c1)OCCO2)N1CCC(Cn2cc(CCO)nn2)CC1 | -
O=C(c1ccc2ccccc2n1)N1CCC(n2cc(-c3nc(-c4ccccc4)no3)nn2)C1 (stereo not given) | -
COC(=O)C1=CO[C@@H](O[C@@H]2O[C@H](CO)[C@@H](O)[C@H](O)[C@H]2O)[C@@H]2C(C)CC(=O)[C@]12O (stereo not given in full) | -
Cc1cc(C)nc(NC(=S)N2CCN(c3ccc(F)cc3F)CC2)c1 | -
COc1ccc(C2CC(=O)N3CN(C4CCCCC4)CSC3=C2C#N)c(OC)c1 (stereo not given) | 8.9µM | nsP2 cell sec=-;CHIKV NSP2 FL=18µM;Furin counter=-;NS23 peptide cs=?;Papain counter=-;nsP2pro confirm=?;HCV NS3 counter=-
O=C(N[C@H]1CCN2C(=O)c3cc(/C=C/c4ccccc4)ccc3NC(=O)[C@H]12)C1CCCC1 | -

High-throughput results: PubChem, National Center for Advancing Translational Sciences (NCATS)
